This is a sample that favours compounds with a hit; in the whole collection about 1.3% have one here.
ADAM17 inh: ADAM17 inhibition, QFRET primary screen; P78536; recombinant ADAM17, EDANS/DABCYL FRET peptide cleavage; inhibition, % at 6.95 µM; 370,000 tested, 0.83% active;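 active = inhibition above the mean of compounds lying between control limits plus 3 SD, set per campaign, cut at about 8.5% in these data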
Target sequence (P78536 215-824 limits assumed): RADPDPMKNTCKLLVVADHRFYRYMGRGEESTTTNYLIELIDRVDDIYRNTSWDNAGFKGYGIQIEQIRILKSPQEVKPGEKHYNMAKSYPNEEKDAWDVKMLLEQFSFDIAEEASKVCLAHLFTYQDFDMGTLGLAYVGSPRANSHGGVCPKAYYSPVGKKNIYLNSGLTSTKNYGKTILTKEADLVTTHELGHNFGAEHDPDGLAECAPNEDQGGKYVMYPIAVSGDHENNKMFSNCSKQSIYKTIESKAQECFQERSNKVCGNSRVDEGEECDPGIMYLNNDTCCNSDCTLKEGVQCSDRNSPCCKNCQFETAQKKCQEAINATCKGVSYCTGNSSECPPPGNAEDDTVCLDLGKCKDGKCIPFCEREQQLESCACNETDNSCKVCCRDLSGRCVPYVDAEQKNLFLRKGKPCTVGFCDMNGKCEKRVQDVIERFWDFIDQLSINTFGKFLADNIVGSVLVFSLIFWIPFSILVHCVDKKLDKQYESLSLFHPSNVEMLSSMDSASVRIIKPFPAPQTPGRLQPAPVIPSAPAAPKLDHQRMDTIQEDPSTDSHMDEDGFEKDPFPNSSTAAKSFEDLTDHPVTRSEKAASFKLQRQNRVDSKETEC
NPR1 activator: GC-A (human) enzyme activation | activation, % at 10 µM | 370,000 tested, 0.14% active | HEK293 GC-A cells, cGMP TR-FRET, EC30 ANP; 0% at EC30 ANP, 100% saturating ANP | P16066; in the data active = activation above about 40%
GC-B act: GC-B (human) receptor activation; HEK293-GC-B cells, CNP EC30, cGMP TR-FRET; 0% at EC30 CNP, 100% saturating CNP; activation, % at 10 µM; 370,000 tested, 0.11% active;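 active = activation at 10 µM reaching about 35% in either raw or pattern-adjusted values, limit read from the data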
ADAM10 inh: inhibitors of human ADAM10. AID 720582. recombinant ADAM10, EDANS/DABCYL FRET peptide cleavage, 3 h. inhibition, % at 7 µM. 370,000 tested, 0.62% active. O14672;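 active = inhibition above a per-campaign cutoff equal to the mean of compounds falling between control-based bounds plus 3 SD, cut at about 20% in these data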
ADAM10 confirm: human ADAM10 inhibition, confirmation; shares compounds with ADAM10 inh; AID 743208; inhibition, % at 6.95 µM; 2,100 tested, 1% active; ADAM10 QFRET peptide cleavage, EDANS fluorescence;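 active = inhibition above about 20% chosen separately for each screening run, limit read from the data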
ADAM17 counter: ADAM17 inhibition, counter-screen for ADAM10 exosite hits | shares compounds with ADAM10 inh | ADAM17 QFRET peptide cleavage, EDANS fluorescence | inhibition, % at 6.95 µM | 2,100 tested, 0.5% active;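 active = mean triplicate inhibition above the solvent-only control wells' mean plus 3 SD, cut at about 12% in these data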
A number is an active result.

Screening N#C/C(=N\Nc1ccc([N+](=O)[O-])cc1)C(N)=S returned ADAM17 inh inactive, NPR1 activator inactive, GC-B act inactive, ADAM10 inh 20, ADAM10 confirm inactive and ADAM17 counter inactive.
`OC(c1ccc(Cl)c(Cl)c1)c1ncc(-c2ccccc2C(F)(F)F)[nH]1` (centres undefined) gave ADAM17 inh 10, NPR1 activator inactive, GC-B act inactive, ADAM10 inh 22, ADAM10 confirm inactive and ADAM17 counter inactive.
`CCOC(=O)/C(C#N)=C(C)/C=C1\Sc2ccccc2N1CC` gave ADAM17 inh inactive, NPR1 activator inactive, GC-B act inactive and ADAM10 inh inactive.
Screening CC(NC(=O)c1cccs1)C(S)c1ccccc1 (centres undefined) returned ADAM17 inh 15, NPR1 activator inactive, GC-B act inactive, ADAM10 inh 34, ADAM10 confirm inactive and ADAM17 counter inactive.
`O=C1CC(N2CCN(S(=O)(=O)c3ccccc3F)CC2)C(=O)N1c1ccc(F)cc1F` (centres undefined) gave ADAM17 inh inactive, NPR1 activator inactive, GC-B act inactive and ADAM10 inh inactive.
For CC(C)C[C@H](NC(C)(C)C(=O)NC1CCCCC1)C(=O)NCC(c1ccccc1)c1ccccc1 the results were ADAM17 inh inactive, NPR1 activator inactive, GC-B act inactive and ADAM10 inh inactive.
O=C1Nc2ccccc2-c2nnnn2C1N1CCC(Cc2ccccc2)CC1 (centres undefined) was read as ADAM17 inh inactive, NPR1 activator inactive, GC-B act inactive and ADAM10 inh inactive.
COc1ccc(S(=O)(=O)N2CCN(CC(=O)c3ccc(O)c(O)c3)CC2)cc1 was read as ADAM17 inh inactive, NPR1 activator inactive, GC-B act inactive, ADAM10 inh 22, ADAM10 confirm inactive and ADAM17 counter inactive.
O=C(NCc1ccccc1)c1onc(CSc2ccc(Cl)cc2)c1C(=O)NCc1ccccc1 was read as ADAM17 inh inactive, NPR1 activator inactive, GC-B act inactive and ADAM10 inh inactive.
Cc1cccc(NC(=O)c2nc[nH]c2C(=O)N[C@H](C)c2ccccc2)c1 was read as ADAM17 inh inactive, NPR1 activator inactive, GC-B act inactive, ADAM10 inh 23, ADAM10 confirm inactive and ADAM17 counter inactive.
For N#Cc1c(-c2cccs2)cc(-c2cccs2)[nH]c1=O the results were ADAM17 inh inactive, NPR1 activator inactive, GC-B act inactive and ADAM10 inh inactive.
For Cc1cc(C)c(C(=O)OCC(=O)Nc2cccc(S(=O)(=O)N3CCCCC3)c2)c(C)c1 the results were ADAM17 inh 13, NPR1 activator inactive, GC-B act inactive, ADAM10 inh 28, ADAM10 confirm inactive and ADAM17 counter inactive.
For O=C(NCc1nnnn1-c1ccc(F)cc1)c1ccc2c(c1)OCO2 the results were ADAM17 inh inactive, NPR1 activator inactive, GC-B act inactive and ADAM10 inh inactive.
`O=C(N[C@@H](Cc1ccccc1)C(=O)OCc1ccccc1)c1nc[nH]c1C(=O)N1CCc2ccccc2C1` gave ADAM17 inh 9.3, NPR1 activator inactive, GC-B act inactive, ADAM10 inh 20, ADAM10 confirm inactive and ADAM17 counter inactive.
OC(c1cccc(F)c1)c1ncc(-c2ccc(Oc3ccccc3)cc2)[nH]1 (centres undefined) was read as ADAM17 inh inactive, NPR1 activator inactive, GC-B act inactive, ADAM10 inh 23, ADAM10 confirm inactive and ADAM17 counter inactive.
COc1ccc(NC(=O)C(=O)NCCC2CCCCN2S(=O)(=O)c2ccc(F)cc2)cc1 (centres undefined) was read as ADAM17 inh inactive, NPR1 activator inactive, GC-B act inactive and ADAM10 inh inactive.
`N=C1/C(=C\c2ccc(-c3cc(Cl)cc(Cl)c3)o2)C(=O)N=C2SC=C(c3ccccc3)N12` gave ADAM17 inh inactive, NPR1 activator inactive, GC-B act inactive and ADAM10 inh inactive.
Screening O=C(Nc1ccccc1)c1nc[nH]c1C(=O)NCc1ccccc1 returned ADAM17 inh inactive, NPR1 activator inactive, GC-B act inactive, ADAM10 inh 24, ADAM10 confirm inactive and ADAM17 counter inactive.
For CCCCCCCOC(=O)C1=C(C)Nc2ncnn2C1c1cccs1 (centres undefined) the results were ADAM17 inh inactive, NPR1 activator inactive, GC-B act inactive and ADAM10 inh inactive.
Screening O=C(NCc1ccco1)c1ccc(-c2ccc(F)c(F)c2)c2ccoc12 returned ADAM17 inh inactive, NPR1 activator inactive, GC-B act inactive and ADAM10 inh inactive.
For CC(C)NC(=O)c1c(CSc2ccc(Cl)cc2)noc1C(=O)NCc1ccccc1 the results were ADAM17 inh inactive, NPR1 activator inactive, GC-B act inactive, ADAM10 inh 22, ADAM10 confirm inactive and ADAM17 counter inactive.
O=C(COC(=O)C1CCN(c2ccc(C(F)(F)F)cn2)CC1)Nc1ccc(Cl)cc1 was read as ADAM17 inh inactive, NPR1 activator inactive, GC-B act inactive, ADAM10 inh 27, ADAM10 confirm inactive and ADAM17 counter inactive.
Cc1cccc(N=C2NC(=O)/C(=C/c3cccn3C)S2)c1 was read as ADAM17 inh inactive, NPR1 activator inactive, GC-B act inactive and ADAM10 inh inactive.
For CCOc1ccc(N2CC(C(=O)Nc3cccc(S(=O)(=O)N4CCCCC4)c3)CC2=O)cc1 (centres undefined) the results were ADAM17 inh inactive, NPR1 activator inactive, GC-B act inactive, ADAM10 inh 22, ADAM10 confirm inactive and ADAM17 counter inactive.
For CCN(CC)c1ccc(NC(=O)COc2ccccc2C)cc1S(=O)(=O)Nc1ccccc1OC the results were ADAM17 inh inactive, NPR1 activator inactive, GC-B act inactive, ADAM10 inh 21, ADAM10 confirm inactive and ADAM17 counter inactive.
`Cc1ccccc1NS(=O)(=O)c1cc(C(=O)NCCC2=CCCCC2)ccc1Cl` gave ADAM17 inh inactive, NPR1 activator inactive, GC-B act inactive and ADAM10 inh inactive.
`COc1ccc(C2=Nc3ccccc3N(C(=O)c3cccnc3)C2C(=O)NC2CCCC2)cc1` (centres undefined) gave ADAM17 inh inactive, NPR1 activator inactive, GC-B act inactive and ADAM10 inh inactive.
Clc1ccccc1CN(Cc1ccccc1)c1ncnc2nc[nH]c12 was read as ADAM17 inh inactive, NPR1 activator inactive, GC-B act inactive, ADAM10 inh 20, ADAM10 confirm inactive and ADAM17 counter inactive.
Screening CN(Cc1ccccc1)C(=O)c1[nH]cnc1C(=O)N[C@@H](Cc1ccccc1)C(=O)OC(C)(C)C returned ADAM17 inh inactive, NPR1 activator inactive, GC-B act inactive, ADAM10 inh 23, ADAM10 confirm inactive and ADAM17 counter inactive.

Source: PubChem BioAssay (several laboratories)
